Test [1] is described as follows: Cell Viability qHTS for small molecule stabilizers of the endoplasmic reticulum resident proteome (AID 1508629; active = well fitted curve in the direction sought with a large enough effect; an effect the other way counts as inactive or inconclusive;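 note: human SH-SY5Y neuroblastoma cells carrying the GLuc-SERCaMP reporter; compound exposure about 46 h in total before the viability read; % is set by controls: 0 for no effect and ±100 for the full control effect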). The note with it: cell viability counter-screen, 100 nM thapsigargin for final 4 h. Background: Quantitative high-throughput screening tests each substance at several concentrations.
Test [2] is described as follows: Confirmatory qHTS to identify inhibitors of SARS-CoV-2 cell entry (AID 1645844). Note: nearly all actives have a fitted effect of over 45% in size. Note: potency is the fitted concentration of half-maximal effect. The note with it: SARS-CoV-2 pseudotyped particle cell entry, luciferase; series mostly up to 57.2 µM. The procedure, abridged: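 HEK293-ACE2 cells were pretreated 1 h with compound, then infected with MLV-based pseudoparticles bearing C-terminally truncated Wuhan-Hu-1 spike for 48 h at 37C; luciferase luminescence normalized to spike PP and bald PP wells.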

Test [3] in a line: Primary qHTS for small molecule stabilizers of the endoplasmic reticulum resident proteome: Secreted ER Calcium Modulated Protein (SERCaMP) assay (AID 1508630; active = well fitted curve in the direction sought with a large enough effect; an effect the other way counts as inactive or inconclusive; note: % is set by controls: 0 for no effect and ±100 for the full control effect). Particulars: SH-SY5Y GLuc-SERCaMP (Gaussia luciferase released on ER calcium loss) secretion, thapsigargin, luminescence; series mostly up to 38.4 µM. The procedure, abridged: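 GLuc-SERCaMP-expressing SH-SY5Y cells, pretreated 16 h with compound, are challenged with thapsigargin to empty ER calcium stores; after 4 h, coelenterazine is added directly to the medium and luminescence is imaged.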

Test [4] can be described thus: A High-Content qHTS Against Drug Library for the Identification of Small Molecules that Inhibit DYT1 Early Onset Primary Dystonia-Associated Cell Pathology (AID 1645839). The note with it: HEK293 Flp-In EGFP-delE TorsinA, punctate imaging, 48 h; series mostly up to 46.1 µM. The procedure, abridged:
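Flp-In T-REx 293 cells with tetracycline-inducible EGFP-delE hTOR1A (WT EGFP-hTOR1A as reference), 800 cells/well; compound added with tetracycline, 48 h at 37 C. Fixed, permeabilized cells imaged; %pathology (punctate TorsinA) primary, cell count counterscreen.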

Test [5] addresses Cytochrome P450 2C9 (Homo sapiens) (UniProt P11712). The experiment in a line: Cytochrome P450 family 2 subfamily C member 9 (CYP2C9) small molecule antagonists: luciferase biochemical (cell-free) qHTS assay (AID 1645842; active = well fitted curve in the direction sought with a large enough effect in the repeat runs; an effect the other way counts as inactive or inconclusive; note: nearly all actives have a fitted effect of over 55% in size; note: potency is the fitted concentration of half-maximal effect). Particulars: P450-Glo CYP2C9 enzyme assay, luciferin luminescence; series mostly up to 57.4 µM. The procedure, abridged: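 Luminescence, after 20 min with luciferin detection reagent, reflected CYP2C9 turnover during a 1 h NADPH-driven reaction at 37C. Enzyme-substrate mix contained 0.4% bovine serum albumin and was preincubated with compound 10 min at room temperature.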

Test [6] concerns the target Cytochrome P450 3A4 (Homo sapiens) (UniProt P08684). As to the kind of experiment: Cytochrome P450 family 3 subfamily A member 4 (CYP3A4) small molecule antagonists: luciferase qHTS assay (AID 1645841; active = well fitted curve in the direction sought with a large enough effect in the repeat runs; an effect the other way counts as inactive or inconclusive; note: potency is the fitted concentration of half-maximal effect; nearly all actives have a fitted effect of over 45% in size). Particulars: P450-Glo CYP3A4 enzyme assay, luciferin luminescence; series mostly up to 57.4 µM. The essentials:
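P450-Glo CYP3A4 enzyme with proluciferin substrate preincubated 10 min with compound at room temperature, then NADPH regeneration 1 h. Luciferin detection reagent added for 20 min; luminescence recorded. Ketoconazole positive control.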

Test [7] is described as follows: Cytotoxicity counterscreen for inhibitors of SARS-CoV-2 cell entry (AID 1645845). Note: nearly all actives have a fitted effect of over 50% in size. Particulars: cell viability (SARS-CoV-2 entry assay cells); series mostly up to 57.1 µM. The essentials:
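HEK293-ACE2 cells (Expi293F stably expressing human ACE2) seeded overnight, then compound for 1 h plus 48 h at 37C. Viability as ATP content by luminescence; normalized to wells with cells and media-only wells.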
A general note: Counterscreens check selectivity or assay interference.

The target of test [8] is Cytochrome P450 2D6 (Homo sapiens) (UniProt P10635). The experiment in a line: Cytochrome P450 family 2 subfamily D member 6 (CYP2D6) small molecule antagonists: luciferase biochemical (cell-free) qHTS assay (AID 1645840; active = well fitted curve in the direction sought with a large enough effect in the repeat runs; an effect the other way counts as inactive or inconclusive; note: nearly all actives have a fitted effect of over 55% in size; note: potency is the fitted concentration of half-maximal effect). The note with it: P450-Glo CYP2D6 enzyme, luciferin luminescence, 1 h; series mostly up to 57.4 µM. The essentials:
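P450-Glo luminescent screen: recombinant CYP2D6 enzyme–proluciferin substrate mix preincubated with compound 10 min at room temperature, then NADPH regeneration added for 1 h at room temperature. Detection reagent added for 20 min; luciferin light read as relative luminescence units.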

Several values for one entry are separate records, joined by “and”; a condition that tells them apart may be missing. Identical values can stand only once. Inconclusive results are not listed. More than one record can exist for a structure, and the calls need not agree. Activity calls are given as the source filed them. Unless noted, calls come from the whole dose curve.

Sequence of Cytochrome P450 2D6 (Homo sapiens) (P10635 whole entry, looked up): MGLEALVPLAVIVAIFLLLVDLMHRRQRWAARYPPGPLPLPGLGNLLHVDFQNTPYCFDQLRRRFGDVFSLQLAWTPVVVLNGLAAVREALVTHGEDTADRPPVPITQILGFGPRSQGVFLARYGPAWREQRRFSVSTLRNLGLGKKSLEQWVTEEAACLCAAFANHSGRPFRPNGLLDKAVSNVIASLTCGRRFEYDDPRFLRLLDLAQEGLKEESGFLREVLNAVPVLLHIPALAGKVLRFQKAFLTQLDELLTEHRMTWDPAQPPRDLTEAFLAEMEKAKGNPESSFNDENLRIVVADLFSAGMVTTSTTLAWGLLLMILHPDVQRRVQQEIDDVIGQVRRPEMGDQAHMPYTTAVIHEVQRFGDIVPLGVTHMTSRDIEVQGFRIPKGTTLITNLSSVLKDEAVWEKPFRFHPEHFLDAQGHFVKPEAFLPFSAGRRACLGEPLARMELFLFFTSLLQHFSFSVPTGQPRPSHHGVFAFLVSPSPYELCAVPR
Sequence of Cytochrome P450 2C9 (Homo sapiens) (P11712 whole entry, looked up): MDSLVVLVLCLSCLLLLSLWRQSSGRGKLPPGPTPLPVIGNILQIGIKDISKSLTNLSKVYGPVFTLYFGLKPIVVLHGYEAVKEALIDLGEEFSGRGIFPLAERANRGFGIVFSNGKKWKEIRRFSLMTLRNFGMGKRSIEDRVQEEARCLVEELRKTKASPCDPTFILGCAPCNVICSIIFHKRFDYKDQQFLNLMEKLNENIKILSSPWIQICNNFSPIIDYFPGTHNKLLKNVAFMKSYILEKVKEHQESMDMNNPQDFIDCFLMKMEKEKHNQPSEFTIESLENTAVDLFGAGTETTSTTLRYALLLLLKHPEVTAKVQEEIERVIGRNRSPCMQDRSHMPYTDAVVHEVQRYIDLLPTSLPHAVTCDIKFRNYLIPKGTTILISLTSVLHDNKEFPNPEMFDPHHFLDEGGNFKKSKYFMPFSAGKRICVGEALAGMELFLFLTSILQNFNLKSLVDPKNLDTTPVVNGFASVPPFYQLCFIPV
Sequence of Cytochrome P450 3A4 (Homo sapiens) (P08684 whole entry, looked up): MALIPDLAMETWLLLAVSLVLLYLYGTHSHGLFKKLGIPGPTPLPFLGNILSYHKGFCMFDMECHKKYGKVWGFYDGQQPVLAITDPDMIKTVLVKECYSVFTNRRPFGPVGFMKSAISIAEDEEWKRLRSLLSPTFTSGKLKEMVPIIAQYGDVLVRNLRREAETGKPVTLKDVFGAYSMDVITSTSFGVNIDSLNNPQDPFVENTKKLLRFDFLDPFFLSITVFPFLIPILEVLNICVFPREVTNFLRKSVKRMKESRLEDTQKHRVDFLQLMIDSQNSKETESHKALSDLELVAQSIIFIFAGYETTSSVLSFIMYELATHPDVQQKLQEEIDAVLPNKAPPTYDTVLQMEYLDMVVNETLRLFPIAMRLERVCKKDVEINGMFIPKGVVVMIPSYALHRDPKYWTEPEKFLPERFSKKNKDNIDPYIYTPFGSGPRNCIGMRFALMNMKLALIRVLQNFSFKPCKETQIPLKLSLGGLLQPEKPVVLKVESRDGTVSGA

In the case of `COc1c2c(cc3c1OCO3)CCN(C)C2`, the max response in test [1] is 7.99% (inactive).

For `NNc1ccccc1`, in test [1], the max response is -1.1% (inactive).

Consider `COc1cccc2c1C(=O)c1c(O)c3c(c(O)c1C2=O)C[C@@](O)(C(=O)CO)CC3OC1CC(N2CCOC(OC)C2)C(O)C(C)O1` (some centres not stated), for which the Potency in test [2] was 0.0482 µM (active).

As to `Nc1ccccc1`, the Potency result in test [3] and in test [5] was “inactive” in each case. The result in test [4] was inactive.

As for `COc1cc(CCN)cc(OC)c1OC`, the Potency entry in test [3] and in test [5] was “inactive” each time. Besides, in test [4], the outcome was inactive.

As to `NC(=O)c1cc([N+](=O)[O-])cc([N+](=O)[O-])c1`, the Potency entry in test [3], in test [5] and in test [7] was “inactive” throughout. Moreover, in test [4], the molecule was classed as inactive. For the same molecule, in test [6], the Potency is 9.65 µM (active).

Take `CN1C(=O)CCS(=O)(=O)C1c1ccc(Cl)cc1` (configuration not stated): the Potency result in test [3], in test [8], in test [5] and in test [7] was “inactive” in each case. Moreover, the call in test [4] was inactive.

With `O=C1OC(CCN2CCCCC2)OC1(c1ccccc1)c1ccccc1` (configuration not stated), the Potency result in test [3] was “inactive”. The Potency in test [8] is 0.617 µM (active).

Regarding `CC(C)N(CCC(C(N)=O)(c1ccccc1)c1ccccn1)C(C)C` (configuration not stated), the Potency result in test [3], in test [8], in test [5] and in test [7] was “inactive” in each case. In addition, the molecule was called inactive in test [4].

`CNC(C)(C)Cc1ccccc1`: the Potency result in test [3] and in test [5] was “inactive” in each case. In test [4], the molecule was called inactive.

Take `COP(=S)(OC)Oc1ccc(SC)c(C)c1`: the Potency result in test [3], in test [8] and in test [7] was “inactive” in each case. Moreover, in test [4], the molecule was classed as inactive. Further, the Potency in test [5] is 3.89 µM (active).

For `O=C(O)CCCc1ccc(N(CCCl)CCCl)cc1`, the Potency entry in test [3], in test [8], in test [5] and in test [7] was “inactive” in each case. For the same molecule, the result in test [4] was inactive.

On to `O=C1c2ccccc2C(=O)c2ccccc21`, for which the Potency result in test [3], in test [8], in test [5] and in test [7] was “inactive” in each case. For the same molecule, the outcome in test [4] was inactive.

For `CCC(CC)(CNC(=O)CCCO)c1cccc(OC)c1`, the Potency result in test [3], in test [5] and in test [7] was “inactive” each time. The result in test [4] was inactive.

For the molecule `CCCCCCCCCC(=O)O[C@H]1CC[C@H]2[C@@H]3CCC4=CC(=O)CC[C@@H]4[C@H]3CC[C@]12C`, the Potency result in test [3] is “inactive”. Further, in test [4], the result was inactive. The Potency in test [5] was 12.3 µM (active).

As to `C[C@@H]1CC2=CC(=O)CC[C@@H]2[C@H]2CC[C@@]3(C)[C@@H](CC[C@]3(C)O)[C@@H]21`, the Potency result in test [3], in test [8], in test [5] and in test [7] was “inactive” in each case. For the same molecule, the result in test [4] was inactive.

Take `CC(C(=O)c1ccccc1)N(C)C` (configuration not stated): the Potency result in test [3] and in test [5] was “inactive” in each case. The molecule was called inactive in test [4].

On to `COP(=S)(OC)SCN1C(=O)c2ccccc2C1=O`, for which the Potency result in test [3] and in test [7] was “inactive” each time. Also, the molecule was classed as inactive in test [4]. The Potency was 15.5 µM (active) in test [8] and 0.776 µM (active) in test [5].

Regarding `O=C1OC(c2ccc(O)c(S(=O)(=O)O)c2)(c2ccc(O)c(S(=O)(=O)O)c2)c2c(Br)c(Br)c(Br)c(Br)c21`, the Potency result in test [3], in test [5] and in test [7] was “inactive” each time. In test [4], the call was inactive.

Regarding `C[N+]1(CCF)[C@@H]2CC[C@H]1CC(OC(=O)C(O)(c1ccccc1)c1ccccc1)C2` (some centres not stated), the Potency result in test [3], in test [5] and in test [7] was “inactive” in each case. Also, the outcome in test [4] was inactive. In addition, in test [8], the Potency is 15.5 µM (active).

For `[N-]=[N+]=CC(=O)OC[C@H](N)C(=O)O`, the Potency result in test [3] and in test [5] was “inactive” throughout. In test [4], the call was inactive.

On to `C[C@@H](N)[C@@H](O)c1ccccc1`, for which the Potency entry in test [3], in test [5] and in test [7] was “inactive” in each case. In addition, the molecule was classed as inactive in test [4].

For `COP(=S)(OC)Oc1ccc(S(=O)(=O)N(C)C)cc1`, the Potency entry in test [3], in test [8] and in test [7] was “inactive” throughout. Besides, the call in test [4] was inactive. In addition, the Potency in test [5] was 0.617 µM (active).

As for `CCOC(=O)CC(SP(=S)(OC)OC)C(=O)OCC` (configuration not stated), the Potency result in test [3] and in test [7] was “inactive” throughout. In addition, in test [4], the call was inactive. Moreover, the Potency in test [8] was 39.9 µM (active) and inactive; in test [5], 1.3 µM (active) and 1.74 µM (active).

`CCc1cc2c(s1)-n1c(C)nnc1CN=C2c1ccccc1Cl`: the Potency result in test [3], in test [8], in test [5] and in test [7] was “inactive” throughout. In addition, the molecule was called inactive in test [4].

Consider `C[C@]12Cc3cn[nH]c3C[C@@H]1CC[C@@H]1[C@@H]2CC[C@@]2(C)[C@H]1CC[C@]2(C)O`, for which the Potency result in test [3] and in test [7] was “inactive” each time. Moreover, the molecule was called inactive in test [4]. Besides, the figures for the Potency in test [8] and in test [5] were 1.95 µM (active) and 0.692 µM (active), respectively.

`c1ccc2c(c1)sc1ccccc12`: the Potency result in test [3], in test [8], in test [5] and in test [7] was “inactive” each time. The result in test [4] was inactive.

For the molecule `CC(C)(C)NCC(O)c1ccccc1Cl` (configuration not stated), the Potency entry in test [3], in test [5] and in test [7] was “inactive” in each case. In test [4], the call was inactive. The Potency in test [8] is 12.3 µM (active).

Turning to `COC1CC(=C(c2cccs2)c2cccs2)C[N+](C)(C)C1` (configuration not stated), the Potency entry in test [3], in test [5] and in test [7] was “inactive” each time. For the same molecule, the call in test [4] was inactive. The Potency in test [8] was 0.138 µM (active).

With `CC(C)c1cccc(C(C)C)c1O`, the Potency entry in test [3], in test [2] and in test [7] was “inactive” in each case. Further, in test [4], the molecule was classed as inactive.

With `C[C@]12CC[C@H]3[C@@H](CCC4=CC(=O)CC[C@@H]43)[C@@H]1CC[C@@H]2OC(=O)CCc1ccco1`, the Potency result in test [3] was “inactive”. Moreover, in test [4], the molecule was classed as inactive. For the same molecule, the Potency in test [5] was 15.5 µM (active).

Turning to `CN(C)CCc1c[nH]c2cccc(OP(=O)(O)O)c12`, the Potency entry in test [3] and in test [5] was “inactive” throughout. The molecule was called inactive in test [4].

On to `O=c1[nH]c2ccccc2n1C1CCNCC1`, for which the Potency entry in test [3] and in test [5] was “inactive” throughout. In addition, the result in test [4] was inactive.

For the molecule `C=C(C)[C@H]1CN[C@H](C(=O)O)[C@H]1CC(=O)O`, the Potency entry in test [3], in test [8], in test [5] and in test [7] was “inactive” each time. In addition, the result in test [4] was inactive.

In the case of `Cc1ncsc1CCCl`, the Potency entry in test [3], in test [8], in test [5] and in test [7] was “inactive” each time. Moreover, the result in test [4] was inactive.

For the molecule `C[C@]12CC[C@H]3[C@@H](CCC4=CC(=O)CC[C@@H]43)[C@@H]1CC[C@@H]2OC(=O)CCC1CCCCC1`, the Potency result in test [3] and in test [7] was “inactive” throughout. Further, the result in test [4] was inactive. Also, the Potency in test [5] was 24.5 µM (active).

(Values after PubChem BioAssay (NCATS).)
